In PubChem BioAssay AID652175 (National Center for Advancing Translational Sciences (NCATS), 2013):
Several values for one entry are separate records, joined by “and”; a condition that tells them apart may be missing. Equal entries are not always repeated. Results filed as inconclusive are left out. A number with no mark means an inactive call. Activity calls are given as the source filed them. The call rests on the fitted dose curve; in most records, active means well fitted inhibition curve with a large enough effect; inconclusive means small, poorly fitted or top-dose-only effect; inactive means no such curve, though single readings can be large or run the other way.

Test: qHTS Assay for Lipid Storage Modulators: S3 Assay against Probe and Analogs
Details: Drosophila S3 cells, BODIPY lipid droplet fluorescence, 18-24 h, oleic acid added to induce droplets; series mostly up to 46.1 µM; activity, negative = lipid storage inhibition: at the top concentration
Procedure, shortened: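 Drosophila S3 cells, 5,000/well, dosed with compounds (0.46% DMSO final) and oleic acid to induce lipid droplets, 18-24 h at 25 °C. BODIPY 493/503 and Cell Tracker Red read by laser-scanning cytometry; % activity relative to 20 uM Triacsin C.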

| Compound | Potency | activity, negative = lipid storage inhibition |
| --- | --- | --- |
| COc1ccc(-n2ncc3c2CCCC3NC(=O)c2ccccn2)cc1 (centres undefined) | 1.3 nM (active) |  |
| O=C(NCCc1ccc2c(c1)OCO2)c1cc2sccc2n1Cc1ccccc1 |  | 3.33% |
| CCOc1cc2c(cc1OCC)CN(C(=O)c1cc3sccc3n1Cc1ccccc1)CC2 | 1320 nM (active) |  |
| O=C(NC1CCCc2c1cnn2-c1ccc(F)cc1F)c1cnon1 (centres undefined) |  | 3.33% |
| CN(C)CC(=O)NC1CCCc2c1cnn2-c1ccc(F)cc1F (centres undefined) |  | 73.3% |
| O=C(O)c1cccc(-c2noc(-c3ccccc3F)n2)c1 |  | 33.3% |
| CCOc1ccc(CCNC(=O)c2ccc3[nH]ccc3c2)cc1OCC |  | 96.7% [at 38.8 µM] |
| CCOc1cc(CCNC(=O)c2cc3sccc3n2Cc2ccccc2)cc(F)c1OCC | 33.2 nM (active) |  |
| CCOc1ccc(CCNC(=O)c2cc3sccc3n2Cc2ccccc2)cc1OCC | 4.2 nM (active) |  |
| O=C(Nc1ccccc1-c1cn2c(CN3CCNCC3)csc2n1)c1cnc2ccccc2n1 |  | -100% |
| O=C(NC1CCCc2c1cnn2CCO)c1ccccn1 (centres undefined) |  | -100% |
| O=C(NC1CCCc2c1cnn2-c1ccc(F)cc1F)c1cccs1 (centres undefined) | 14.8 nM (active) |  |
| CCOC(=O)C1CCN(C(=O)C(C)(C)NC(=O)Nc2ccc(N)cc2)CC1 |  | -20% |
| CCOc1ccc(CCNC(=O)C2CCCCC2)cc1OCC |  | 66.7% |
| O=C(N[C@H]1CCCc2c1cnn2-c1ccc(F)cc1F)c1ccccn1 |  | 13.3% |
| O=C(c1cc2sccc2n1Cc1ccccc1)N(CCc1ccc(O)c(O)c1)Cc1ccccc1 |  | 167% |
| CCOc1ccc(CCN(C)C(=O)c2cc3sccc3n2Cc2ccccc2)cc1OCC | 469 nM (active) |  |
| CCOc1ccc(CCNC(=O)c2cnon2)cc1OCC |  | -10% |
| O=C(NC1CCCc2c1cnn2-c1ccc(F)cc1F)c1ccccc1 (centres undefined) | 20.9 nM (active) and 26.4 nM (active) |  |
| Cc1cc2c(cc1C1(c3ccc(C(=O)O)cc3)CC1)C(C)(C)CCC2(C)C |  | 53.3% |
| CCOC(=O)C1CCN(C(=O)C(C)(C)NC(=O)Nc2cccc(OC)c2)CC1 |  | -103% |
| O=C(NC1CCCc2c1cnn2-c1cccc(O)c1)c1ccccn1 (centres undefined) | 41.8 nM (active) |  |
| CCOC(=O)C1CCN(C(=O)C(C)(C)NC(=O)Nc2cccc(-c3csc(C)n3)c2)CC1 |  | 6.67% |
| O=C(NC1CCCc2c1cnn2-c1ccc(F)cc1F)c1ccc(C2(C(F)(F)F)N=N2)cc1 (centres undefined) | 7430 nM (active) |  |
| CCOc1ccc(CCNC(=O)c2cc3sccc3n2Cc2ccccn2)cc1OCC | 29.6 nM (active) |  |
| CCOc1ccc(CCNC(=O)C2=C(C)OCCO2)cc1OCC |  | 150% |
| CCOc1ccc(CCNC(=O)c2ccc3ccccc3n2)cc1OCC |  | 30% [at 38.8 µM] |
| O=C(NCCc1ccc2c(c1)OCO2)c1cc2sccc2[nH]1 |  | 217% [at 38.8 µM] |
| CCOC(=O)C1CCN(C(=O)C(C)(C)NC(=O)Nc2ccc(CN3CCOCC3)cc2)CC1 |  | -33.3% |
